Here are results for ten compounds from ChEMBL document CHEMBL3988442, “University of Dundee, Small-Polar-MMV Screening Library” (2021).

Structures are written as SMILES. For some assays here: Potency and affinity values are given separately.

Holding throughout (design): scale not given: direction of the effect not stated beside the values
The target of assay [1] is Protein translocase subunit SecA (Escherichia coli (strain K12)) (UniProt P10408). In words: Assay to Identify E. coli SecA ATPase Inhibitors. It counts as functional. The settings on record: 30 µM.
Protein translocase subunit SecA (Escherichia coli (strain K12)), sequence (P10408 whole entry): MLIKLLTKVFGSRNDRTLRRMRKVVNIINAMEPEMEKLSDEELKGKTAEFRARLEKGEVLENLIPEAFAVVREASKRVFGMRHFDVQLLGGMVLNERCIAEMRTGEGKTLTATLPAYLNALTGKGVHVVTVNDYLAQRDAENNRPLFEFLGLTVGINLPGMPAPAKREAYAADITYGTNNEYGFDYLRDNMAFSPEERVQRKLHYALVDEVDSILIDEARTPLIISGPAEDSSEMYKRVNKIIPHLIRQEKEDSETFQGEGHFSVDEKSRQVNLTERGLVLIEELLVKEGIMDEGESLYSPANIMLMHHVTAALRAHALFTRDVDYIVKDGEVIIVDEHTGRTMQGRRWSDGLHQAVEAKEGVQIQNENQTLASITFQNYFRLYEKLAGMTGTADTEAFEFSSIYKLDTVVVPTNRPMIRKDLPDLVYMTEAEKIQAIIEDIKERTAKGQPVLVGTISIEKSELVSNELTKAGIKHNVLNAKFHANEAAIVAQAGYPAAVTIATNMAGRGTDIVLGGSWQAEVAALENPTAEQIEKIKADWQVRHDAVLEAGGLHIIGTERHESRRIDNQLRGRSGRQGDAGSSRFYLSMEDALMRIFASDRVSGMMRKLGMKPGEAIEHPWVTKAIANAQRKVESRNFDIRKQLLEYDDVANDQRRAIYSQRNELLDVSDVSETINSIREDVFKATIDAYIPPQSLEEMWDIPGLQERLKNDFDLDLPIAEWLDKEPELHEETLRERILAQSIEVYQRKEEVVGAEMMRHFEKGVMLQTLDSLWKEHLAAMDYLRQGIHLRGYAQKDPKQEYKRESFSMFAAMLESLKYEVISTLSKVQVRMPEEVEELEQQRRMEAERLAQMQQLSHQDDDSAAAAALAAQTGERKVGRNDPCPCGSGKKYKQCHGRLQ
Assay [2] concerns the target T1, Ubiquitin-activating enzyme e1, putative (Leishmania donovani (strain BPK282A1)) (UniProt E9BSI1).
T1 sequence (whole entry): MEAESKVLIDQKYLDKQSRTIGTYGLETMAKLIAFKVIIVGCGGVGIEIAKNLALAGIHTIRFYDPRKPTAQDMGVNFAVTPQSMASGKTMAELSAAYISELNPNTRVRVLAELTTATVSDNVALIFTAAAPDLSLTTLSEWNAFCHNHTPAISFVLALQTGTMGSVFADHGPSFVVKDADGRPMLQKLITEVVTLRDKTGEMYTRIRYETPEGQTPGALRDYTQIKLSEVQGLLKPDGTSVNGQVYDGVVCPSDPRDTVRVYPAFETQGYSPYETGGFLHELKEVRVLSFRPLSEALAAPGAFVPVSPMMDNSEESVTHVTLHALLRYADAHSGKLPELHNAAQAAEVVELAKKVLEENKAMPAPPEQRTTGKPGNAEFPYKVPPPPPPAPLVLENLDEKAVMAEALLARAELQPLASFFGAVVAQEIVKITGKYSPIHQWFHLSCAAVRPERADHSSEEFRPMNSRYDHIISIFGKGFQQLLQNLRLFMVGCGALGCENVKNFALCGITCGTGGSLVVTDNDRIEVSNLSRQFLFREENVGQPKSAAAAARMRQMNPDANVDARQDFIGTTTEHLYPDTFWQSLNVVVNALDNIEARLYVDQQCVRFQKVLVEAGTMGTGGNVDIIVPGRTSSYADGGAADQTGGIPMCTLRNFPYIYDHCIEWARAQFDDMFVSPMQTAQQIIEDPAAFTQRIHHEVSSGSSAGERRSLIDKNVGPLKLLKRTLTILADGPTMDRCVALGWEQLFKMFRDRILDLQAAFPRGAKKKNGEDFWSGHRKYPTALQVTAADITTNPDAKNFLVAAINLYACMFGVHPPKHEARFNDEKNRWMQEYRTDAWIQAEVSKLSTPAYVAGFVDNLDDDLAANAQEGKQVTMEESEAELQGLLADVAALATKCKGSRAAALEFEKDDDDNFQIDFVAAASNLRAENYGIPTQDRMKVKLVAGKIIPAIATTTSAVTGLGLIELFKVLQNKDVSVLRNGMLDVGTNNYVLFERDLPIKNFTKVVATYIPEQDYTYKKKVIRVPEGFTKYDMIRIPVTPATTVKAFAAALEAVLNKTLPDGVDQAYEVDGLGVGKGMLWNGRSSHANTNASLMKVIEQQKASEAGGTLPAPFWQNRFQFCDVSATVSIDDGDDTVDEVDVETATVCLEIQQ
In words: Leishmania donovani Ubiquitin Activating Enzyme (LdE1). It counts as functional. The settings on record: 30 µM.

The target of assay [3] is AMP-activated protein kinase, AMPK (Homo sapiens) (UniProt P54646+O43741+P54619+Q9UGJ0+Q9Y478+Q13131+Q9UGI9). The assay is described as follows: AMP-dependent Kinase enzyme assay. An in vitro enzyme assay that detects ADP turnover that is directly proportional to AMPK activity. This uses naive AMPK that is activated during the assay with MK-8722. It counts as functional. The conditions noted are these: 30 µM.

Assay [4] has as its target Sialic acid-binding Ig-like lectin 9 (Homo sapiens) (UniProt Q9Y336). In words: Hs-Siglec9 ALPHAscreen SOP 20170721. The settings on record: 10 µM. In general terms: In Alpha technology, singlet oxygen from a donor bead excites a nearby acceptor bead.
Another assay relates to Trypanosoma cruzi. In words: Trypanosoma cruzi phosphomannomutase and mannose-1-phosphate guanylyltransferase assay. The assay is classed as functional. The conditions noted are these: 10 µM.
Assay [5] has as its target T2, Arginase-2, mitochondrial (Homo sapiens) (UniProt P78540).
T2 sequence (whole entry): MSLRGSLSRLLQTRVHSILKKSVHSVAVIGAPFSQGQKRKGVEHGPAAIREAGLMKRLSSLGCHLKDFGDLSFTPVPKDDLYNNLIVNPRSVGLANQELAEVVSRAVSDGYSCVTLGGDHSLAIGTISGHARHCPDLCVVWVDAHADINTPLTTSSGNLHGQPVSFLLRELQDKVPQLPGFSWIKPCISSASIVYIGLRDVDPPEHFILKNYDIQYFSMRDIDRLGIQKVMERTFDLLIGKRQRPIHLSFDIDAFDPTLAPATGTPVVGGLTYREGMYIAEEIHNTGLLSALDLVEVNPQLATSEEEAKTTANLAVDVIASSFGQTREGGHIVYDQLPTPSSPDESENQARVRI
In words: in vitro enzyme assay to detect the production of urea directly proportional to the activity of Arginase II. Note: in the data most compounds retested in dose-response had high values. It counts as functional. The conditions noted are these: 33.3 µM.

Assay [6] addresses T3, Proteasome subunit beta (Trypanosoma cruzi) (UniProt O96673).
T3 sequence (whole entry): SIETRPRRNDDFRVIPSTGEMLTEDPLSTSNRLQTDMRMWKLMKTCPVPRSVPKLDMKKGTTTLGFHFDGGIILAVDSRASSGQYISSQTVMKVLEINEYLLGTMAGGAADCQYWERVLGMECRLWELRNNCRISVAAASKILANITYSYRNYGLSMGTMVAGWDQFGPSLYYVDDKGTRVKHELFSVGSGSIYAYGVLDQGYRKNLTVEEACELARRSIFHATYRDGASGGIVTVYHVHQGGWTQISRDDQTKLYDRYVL
The assay is described as follows: Trypanosoma cruzi proteasome chymotrypsin-like activity (TcProtChymo) assay. Note: in the data most compounds retested in dose-response had high values. The assay is classed as functional. The conditions noted are these: 9.37 µM.

For a further assay, the species on record is Homo sapiens. The assay is described as follows: To identify inhibition of the IFN signalling (Jak-Stat) pathway via expression of an eGFP reporter gene under the control of an IFN-stimulated response element (ISRE) containing MxA promoter. It counts as functional. The conditions noted are these: 30 µM. For orientation: A reporter such as luciferase makes a cellular process visible.

For assay [7], the target named is T4, Tyrosyl-tRNA synthetase, putative (Trypanosoma cruzi (strain CL Brener)) (UniProt Q4DSP6).
T4 sequence (whole entry): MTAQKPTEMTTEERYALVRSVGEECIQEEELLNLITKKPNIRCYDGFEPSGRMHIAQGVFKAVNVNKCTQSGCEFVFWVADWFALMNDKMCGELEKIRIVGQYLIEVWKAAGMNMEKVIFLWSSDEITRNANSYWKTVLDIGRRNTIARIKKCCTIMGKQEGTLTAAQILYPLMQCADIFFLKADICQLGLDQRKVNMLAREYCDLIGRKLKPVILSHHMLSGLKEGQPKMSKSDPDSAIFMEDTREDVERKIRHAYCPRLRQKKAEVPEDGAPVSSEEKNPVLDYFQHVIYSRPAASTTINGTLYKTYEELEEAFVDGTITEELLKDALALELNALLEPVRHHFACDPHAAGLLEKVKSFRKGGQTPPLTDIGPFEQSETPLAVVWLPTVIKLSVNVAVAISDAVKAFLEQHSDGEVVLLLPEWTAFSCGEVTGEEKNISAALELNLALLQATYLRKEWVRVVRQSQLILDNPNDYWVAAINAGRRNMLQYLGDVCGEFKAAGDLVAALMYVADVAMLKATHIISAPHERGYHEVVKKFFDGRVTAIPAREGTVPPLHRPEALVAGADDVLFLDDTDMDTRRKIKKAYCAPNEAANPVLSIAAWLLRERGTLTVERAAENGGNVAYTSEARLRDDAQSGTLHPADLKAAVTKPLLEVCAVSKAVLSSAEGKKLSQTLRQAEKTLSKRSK
In words: Trypanosoma cruzi tyrosyl tRNA synthetase (TcYRS) _High Tyrosine SOP. Note: in the data most compounds retested in dose-response had high values. The assay is classed as functional. The settings on record: 30 µM.

In assay [8] the target is T4, Tyrosyl-tRNA synthetase, putative (Trypanosoma cruzi (strain CL Brener)). The assay is described as follows: Trypanosoma cruzi tyrosyl tRNA synthetase (TcYRS) SOP. The assay is classed as functional. The conditions noted are these: 30 µM.
The target of assay [9] is Chromo domain-containing protein 1 (Saccharomyces cerevisiae (strain ATCC 204508 / S288c) (Baker's yeast)) (UniProt P32657). The assay is described as follows: ScCHD-1 Enzyme Inhibition Assay. Note: in the data most compounds retested in dose-response had high values. The conditions noted are these: 30 µM. The assay is classed as functional.
Chromo domain-containing protein 1 (Saccharomyces cerevisiae (strain ATCC 204508 / S288c) (Baker's yeast)), sequence (P32657 whole entry, the tested form may be a part): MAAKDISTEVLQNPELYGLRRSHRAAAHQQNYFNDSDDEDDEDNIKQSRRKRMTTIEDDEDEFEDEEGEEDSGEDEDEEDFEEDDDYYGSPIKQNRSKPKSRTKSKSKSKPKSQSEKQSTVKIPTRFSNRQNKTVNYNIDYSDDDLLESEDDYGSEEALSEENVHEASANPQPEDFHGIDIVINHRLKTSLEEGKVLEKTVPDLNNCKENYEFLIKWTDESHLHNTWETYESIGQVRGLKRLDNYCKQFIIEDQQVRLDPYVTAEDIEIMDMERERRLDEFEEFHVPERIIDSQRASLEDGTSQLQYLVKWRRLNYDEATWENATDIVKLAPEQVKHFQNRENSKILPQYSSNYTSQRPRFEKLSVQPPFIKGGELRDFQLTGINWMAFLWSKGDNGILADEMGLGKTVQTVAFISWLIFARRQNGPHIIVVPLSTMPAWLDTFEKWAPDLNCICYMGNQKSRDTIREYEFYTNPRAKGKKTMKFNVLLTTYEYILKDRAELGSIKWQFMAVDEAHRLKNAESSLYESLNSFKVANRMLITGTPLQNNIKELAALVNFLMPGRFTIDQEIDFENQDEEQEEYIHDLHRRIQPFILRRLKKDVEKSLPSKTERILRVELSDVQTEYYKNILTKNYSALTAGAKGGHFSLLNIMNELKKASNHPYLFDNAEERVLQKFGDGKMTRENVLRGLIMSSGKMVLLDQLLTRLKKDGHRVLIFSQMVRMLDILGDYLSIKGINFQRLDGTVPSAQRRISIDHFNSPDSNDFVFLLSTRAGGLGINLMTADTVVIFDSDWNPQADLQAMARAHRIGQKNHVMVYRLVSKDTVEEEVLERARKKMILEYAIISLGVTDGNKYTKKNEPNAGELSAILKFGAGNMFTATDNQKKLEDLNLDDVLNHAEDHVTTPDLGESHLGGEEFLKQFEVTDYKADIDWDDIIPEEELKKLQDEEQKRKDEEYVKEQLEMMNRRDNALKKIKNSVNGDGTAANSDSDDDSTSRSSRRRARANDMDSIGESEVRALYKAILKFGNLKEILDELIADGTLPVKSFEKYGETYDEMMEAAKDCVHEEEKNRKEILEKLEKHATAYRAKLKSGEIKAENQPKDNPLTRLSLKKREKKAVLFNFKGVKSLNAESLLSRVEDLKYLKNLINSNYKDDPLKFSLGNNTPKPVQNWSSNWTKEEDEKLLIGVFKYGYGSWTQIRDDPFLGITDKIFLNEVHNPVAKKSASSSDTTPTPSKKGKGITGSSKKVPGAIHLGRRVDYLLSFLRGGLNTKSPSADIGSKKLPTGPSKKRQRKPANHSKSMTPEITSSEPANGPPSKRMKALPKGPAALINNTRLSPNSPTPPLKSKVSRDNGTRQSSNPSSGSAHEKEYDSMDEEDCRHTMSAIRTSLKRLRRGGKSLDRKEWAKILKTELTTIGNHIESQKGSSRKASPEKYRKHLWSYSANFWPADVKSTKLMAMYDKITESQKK

Sialic acid-binding Ig-like lectin 9 (Homo sapiens), sequence (Q9Y336 whole entry): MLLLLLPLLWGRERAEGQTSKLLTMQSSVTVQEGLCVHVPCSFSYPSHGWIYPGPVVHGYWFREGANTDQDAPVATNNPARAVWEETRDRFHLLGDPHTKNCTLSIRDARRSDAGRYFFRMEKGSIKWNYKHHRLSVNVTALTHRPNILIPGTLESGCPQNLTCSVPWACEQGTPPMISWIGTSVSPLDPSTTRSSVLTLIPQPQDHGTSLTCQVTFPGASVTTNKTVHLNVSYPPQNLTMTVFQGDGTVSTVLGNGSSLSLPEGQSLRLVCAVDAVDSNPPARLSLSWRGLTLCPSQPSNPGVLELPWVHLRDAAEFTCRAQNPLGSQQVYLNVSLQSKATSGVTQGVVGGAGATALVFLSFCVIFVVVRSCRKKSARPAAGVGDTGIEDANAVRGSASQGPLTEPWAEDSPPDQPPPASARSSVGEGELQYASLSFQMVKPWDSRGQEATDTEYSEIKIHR

Take `O=C(COCc1ccccc1Cl)N1CCCC(n2cccn2)C1` (stereo not given): the Percent Effect in [1] is -4.85%; in assay [2] it was 18.2%; in assay [3], 6.5%; in assay [4] it was -7.66%; in the assay with Trypanosoma cruzi it was -1.08%; in assay [5], 4%. The Percent Effect was 20.4% in assay [6]; 20.2% in the assay listed under Homo sapiens; 2.86% in assay [7]; 11.8% in assay [8]; -9.25% in [9].

As to `CN1CCOC(CNCc2coc(-c3ccccc3)n2)C1` (stereo not given), the Percent Effect in assay [1] was 0.225%; in [2], 12.7%; in assay [3] it was -7.36%; in assay [4] it was -10.7%; with Trypanosoma cruzi it was -5.57%; in assay [5] it was 7.22%. Also, the Percent Effect in [6] was 8.6%; in the assay listed under Homo sapiens it was 24.4%; in assay [7], 6.4%; in [8], 13.9%; in assay [9], -5.22%.

`Cc1nc([C@@H]2C[C@@H]3CCN(C(=O)c4occc4C)C[C@H]3O2)no1`: the Percent Effect in assay [1] was -6.42%; in [2] it was 0%; in assay [3] it was 6.51%; in assay [4], 3.94%; with Trypanosoma cruzi, -1.74%; in assay [5] it was -52.1%. Also, the Percent Effect was 4.1% in assay [6]; 7.9% in the assay filed under Homo sapiens; -1.04% in assay [7]; -5% in [8]; -4.87% in [9].

For the compound `COc1c(C2CCCN2C(=O)c2ccc(Cl)o2)c(C)nn1C` (stereo not given), the Percent Effect in assay [1] was -5.93%; in assay [2], 13.5%; in assay [3], -4.28%; in assay [4], 21.4%; in the assay with Trypanosoma cruzi it was 2.93%; in assay [5] it was 4.17%. The Percent Effect in assay [6] is 10.6%; in the assay filed under Homo sapiens, -2.68%; in assay [7], 5.94%; in assay [8], 18.3%; in assay [9], -0.337%.

With `CCc1nc2n(n1)CC(NCC(=O)Nc1nccs1)CC2` (stereo not given), the Percent Effect was -2.54% in assay [1]; -2.53% in assay [2]; -11.6% in assay [3]; -5.43% in assay [4]; -5.95% with Trypanosoma cruzi; -1.9% in [5]. Besides, the Percent Effect in assay [6] was -0.737%; in the assay filed under Homo sapiens, 15.1%; in assay [7], 2.46%; in assay [8], -8.86%; in [9] it was -2.63%.

On to `O=C(c1cccc(F)c1)N1CCOC(c2nc(-c3ncccn3)no2)C1` (stereo not given), for which the Percent Effect in assay [1] is -7.06%; in assay [2], 5.33%; in [3] it was 0.687%; in assay [4], -2.48%; in the assay with Trypanosoma cruzi it was -4.53%; in [5], -0.699%. Also, the Percent Effect was 3.44% in assay [6]; 17.9% in the assay listed under Homo sapiens; 3.19% in assay [7]; 6.41% in assay [8]; -2.27% in assay [9].

For `CCn1cnnc1CNC(=O)N1CCC(Cc2cccnc2)CC1`, the Percent Effect in assay [1] is -2.15%; in assay [2], -2.6%; in [3], -0.131%; in [4], 1.86%; in the assay with Trypanosoma cruzi, -4.41%; in assay [5] it was 1.47%. Besides, the Percent Effect in assay [6] was 0.0808%; in the assay filed under Homo sapiens, 7.54%; in assay [7], -1.91%; in assay [8], -4.71%; in [9], 8.62%.

Turning to `CNc1nc(C(=O)N2CCCC(c3nccn3CC3CCC3)C2)cs1` (stereo not given), the Percent Effect in [1] was -5.42%; in assay [2] it was 8.22%; in [3], -0.395%; in assay [4], -0.171%; with Trypanosoma cruzi it was 1.96%; in assay [5], 0.455%. The Percent Effect was 7.81% in [6]; 0.132% in the assay filed under Homo sapiens; 6.45% in assay [7]; -22.5% in assay [8]; -6.79% in assay [9].

For `CCN1CCN(c2ncc(-c3cc(C)no3)c(-c3ccc(C)s3)n2)CC1`, the Percent Effect in [1] is -2.83%; in assay [2] it was 4.05%; in assay [3], 7.99%; in assay [4], 2.04%; in the assay with Trypanosoma cruzi, -5.34%; in [5], -4.41%. Further, the Percent Effect in assay [6] is 2.18%; in the assay listed under Homo sapiens it was -6.45%; in assay [7], 6.45%; in [8], 11.7%; in [9], -15.6%.

As for `CC(=O)N(C)c1nc(CN2CCOC(Cn3cc(C)cn3)C2)cs1` (stereo not given), the Percent Effect in assay [1] is -1.65%; in assay [2], 28.6%; in assay [3], -5.25%; in [4], -17.3%; in the assay with Trypanosoma cruzi, 3.82%; in assay [5] it was -6.95%. In addition, the Percent Effect in assay [6] was 17.4%; in the assay filed under Homo sapiens, 16.8%; in assay [7], 8.57%; in assay [8], 30.6%; in [9], -22.3%.
